The values that follow come from publication PMC4336329 (PLoS ONE, 2015).

The whole screen tested about 310,000 compounds, of which about 14,000 (4.5%) showed an effect of 50% or more. Effects have a minus sign here. What follows is part of a selection rich in strong results, with near analogues and random picks from the rest.
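Further: peak tail current of the secondary pulse compared with the same well before compound.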

For the assay, the target named is human ether-à-go-go-related gene (hERG) potassium channel (human, UniProt Q12809). Put plainly: primary screen, population patch clamp on CHO cells stably expressing hERG; higher = less effect of the substance.
Chain of human ether-à-go-go-related gene (hERG) potassium channel (Q12809 whole entry, looked up): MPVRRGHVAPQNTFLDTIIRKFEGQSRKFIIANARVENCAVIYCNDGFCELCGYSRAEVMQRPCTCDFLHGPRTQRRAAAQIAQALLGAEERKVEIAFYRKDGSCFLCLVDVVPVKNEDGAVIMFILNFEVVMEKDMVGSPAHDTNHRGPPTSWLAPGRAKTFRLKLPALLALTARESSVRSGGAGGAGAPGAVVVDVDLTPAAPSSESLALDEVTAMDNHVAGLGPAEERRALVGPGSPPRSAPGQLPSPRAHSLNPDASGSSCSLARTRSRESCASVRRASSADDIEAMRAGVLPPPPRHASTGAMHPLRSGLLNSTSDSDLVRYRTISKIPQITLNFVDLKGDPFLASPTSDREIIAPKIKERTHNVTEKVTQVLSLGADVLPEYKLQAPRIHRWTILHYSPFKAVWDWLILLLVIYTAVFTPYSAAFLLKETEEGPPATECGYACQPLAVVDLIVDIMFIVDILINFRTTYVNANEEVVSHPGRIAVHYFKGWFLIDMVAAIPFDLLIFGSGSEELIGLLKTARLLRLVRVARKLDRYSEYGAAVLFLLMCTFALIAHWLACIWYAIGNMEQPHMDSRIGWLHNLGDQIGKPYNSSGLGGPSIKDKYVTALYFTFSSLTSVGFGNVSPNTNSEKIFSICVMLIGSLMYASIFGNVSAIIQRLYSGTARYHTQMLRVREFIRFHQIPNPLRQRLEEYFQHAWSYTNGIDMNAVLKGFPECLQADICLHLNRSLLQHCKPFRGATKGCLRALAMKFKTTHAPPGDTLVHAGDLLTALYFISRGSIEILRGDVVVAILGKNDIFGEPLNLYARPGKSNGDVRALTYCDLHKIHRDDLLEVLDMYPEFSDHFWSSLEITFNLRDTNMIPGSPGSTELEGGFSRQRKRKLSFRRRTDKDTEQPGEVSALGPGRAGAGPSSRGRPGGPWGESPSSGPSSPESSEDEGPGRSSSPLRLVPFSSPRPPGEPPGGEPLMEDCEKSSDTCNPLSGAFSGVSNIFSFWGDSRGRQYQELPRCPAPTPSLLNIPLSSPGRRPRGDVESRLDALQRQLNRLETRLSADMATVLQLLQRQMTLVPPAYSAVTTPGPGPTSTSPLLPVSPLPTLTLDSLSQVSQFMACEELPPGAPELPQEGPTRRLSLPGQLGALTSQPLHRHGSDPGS
As to `CCCc1c(O)nc(SCc2ccccc2)[nH]c1=O`, the “hERG current change (%, negative = inhibition) at 10uM” value is 0.68%.
Turning to `CCC1=NN2C(=N)/C(=C/c3ccc(OS(=O)(=O)c4ccccc4)cc3)C(=O)N=C2S1`, the “hERG current change (%, negative = inhibition) at 10uM” value is -3.25%.
Consider `CN1CCN(C(CNC(=O)C(=O)Nc2ccc3c(c2)OCCO3)c2ccc(F)cc2)CC1` (stereo not shown), for which the “hERG current change (%, negative = inhibition) at 10uM” value was -46.2%.
Take `CCOc1ccccc1CNC(=O)CCC(=O)N1Cc2ccccc2Oc2ncccc21`: the “hERG current change (%, negative = inhibition) at 10uM” value turned out to be -3.62%.
As for `O=C(NCc1ccccc1)C(=O)NCC1OCCN1S(=O)(=O)c1ccc2c(c1)OCCO2` (stereo not shown), the figure is -3.14%.
As for `Cc1cc(C)n(S(=O)(=O)c2cccc([N+](=O)[O-])c2)n1`, the “hERG current change (%, negative = inhibition) at 10uM” value came to 3.73%.
With `Cc1cc(=O)oc2cc(OCC(=O)Nc3ccccc3C(N)=O)c(Cl)cc12`, the “hERG current change (%, negative = inhibition) at 10uM” value is 18.5%.
Take `CC(=O)N1CCc2cc(S(=O)(=O)NC(CC(C)C)C(=O)N3CCn4c3nc3ccccc34)ccc21` (stereo not shown): the “hERG current change (%, negative = inhibition) at 10uM” value is listed as -60%.
Turning to `O=C(c1ccc([N+](=O)[O-])cc1)N(Cc1cccs1)C1CCS(=O)(=O)C1` (stereo not shown), the “hERG current change (%, negative = inhibition) at 10uM” value is on record as -50%.
With `COc1cc2cc(CN(CCCN3CCOCC3)C(=O)Nc3ccc(F)cc3)c(=O)[nH]c2cc1OC`, the “hERG current change (%, negative = inhibition) at 10uM” value is recorded as -33.2%.
Consider `COc1ccc(Cl)cc1NC(=O)COC(=O)C1CC1`, for which the “hERG current change (%, negative = inhibition) at 10uM” value came out at -0.403%.
As for `CCOc1ccc(CCNC(=O)C2CCCN(S(=O)(=O)N3CCOCC3)C2)cc1OCC` (stereo not shown), the figure is 0.332%; as for `Cc1nc(NCCc2ccc(S(N)(=O)=O)cc2)c2c3c(sc2n1)CCC3`, 8.64%; as for `Cc1c(Cl)ccc2c(C(=O)NC(C)c3ccncc3)cc(-c3ccncc3)nc12` (stereo not shown), -59.3%.
On to `COc1ccc(N2C(=O)CSC2c2cccs2)cc1` (stereo not shown), for which the “hERG current change (%, negative = inhibition) at 10uM” value is -3.37%.
`NSc1nc(N)c2nc(-c3ccccc3)c(-c3ccccc3)nc2n1`: the “hERG current change (%, negative = inhibition) at 10uM” value is given as 4.96%.
In the case of `COC(=O)Cc1ccc(NC(=S)NCc2ccc(F)cc2)cc1`, the “hERG current change (%, negative = inhibition) at 10uM” value was -74.4%.
In the case of `CCn1nnc(-c2ccccc2NC(=O)c2ccc(-n3cnnn3)cc2)n1` it was -21.9%.
`Cn1nnnc1SCC(=O)Nc1ccccc1C(=O)NC1CC1`: the “hERG current change (%, negative = inhibition) at 10uM” value was determined as 7.04%.
As for `Cc1cccc(NC(=O)CSc2nccn2Cc2ccco2)c1`, the figure is 0.772%; as for `COc1ccccc1NC(=O)CCN1C(=O)C2CC=C(Cl)CC2C1=O` (stereo not shown), -2.46%.
As to `CN(C)c1ccc(-c2nnc(-c3cccnc3)o2)cc1`, the “hERG current change (%, negative = inhibition) at 10uM” value is 7.04%.
For `Cc1ccc(-n2c(=O)[nH]cc(C(=O)Nc3ccc4c(c3)OCCO4)c2=O)cc1C`, the “hERG current change (%, negative = inhibition) at 10uM” value is recorded as -5.33%.
Regarding `Cc1ccc2c(c1)C1CN(C)CCC1N2C(=O)c1cccnc1Cl.Cl` (stereo not shown), the “hERG current change (%, negative = inhibition) at 10uM” value is recorded as 1.59%.
`CCCCN(CCCNC(=O)c1c(C)cc(=O)oc1C)c1ccccc1`: the “hERG current change (%, negative = inhibition) at 10uM” value was -64.4%.
For the compound `Cc1noc(/C=C/c2ccco2)c1S(=O)(=O)N1CCC(C(=O)N(C)Cc2ccccc2)CC1`, the “hERG current change (%, negative = inhibition) at 10uM” value is -4.68%.
Take `O=C(NC1CCCCC1)C1CCN(c2nccs2)CC1`: the “hERG current change (%, negative = inhibition) at 10uM” value is 4.43%.
With `O=C(CNC(=O)c1cccs1)NCC(=O)OCc1ccccc1Cl`, the “hERG current change (%, negative = inhibition) at 10uM” value is 2.85%.
`O=C(COC(=O)CNC(=O)c1ccccc1)NCCc1ccccc1`: the “hERG current change (%, negative = inhibition) at 10uM” value was 4.17%.
For `O=C(O)CCn1c(=O)[nH]c2ccccc2c1=O`, the “hERG current change (%, negative = inhibition) at 10uM” value is recorded as 12.4%.
For `CC(C(=O)Nc1ccc(Cl)cc1)N(C)Cc1cccs1` (stereo not shown), the “hERG current change (%, negative = inhibition) at 10uM” value is given as -15%.
For `COc1ccc(CN2CCN(Cc3ccc(C)cc3)CC2)c(OC)c1.O=C(O)C(=O)O`, the “hERG current change (%, negative = inhibition) at 10uM” value is listed as -70.3%.
As to `Cc1cc(C)c2nc(SCC(=O)NC(=O)c3cccn3C)cc(C)c2c1`, the “hERG current change (%, negative = inhibition) at 10uM” value is listed as -2.66%.
In the case of `CC(C)(C)C(=O)NCCc1nc2ccccc2n1CC(=O)c1ccc(Cl)cc1`, the “hERG current change (%, negative = inhibition) at 10uM” value is listed as -33.2%.
In the case of `Cc1cccc(Nc2nc(N)nc(CN3CCN(Cc4ccc5c(c4)OCO5)CC3)n2)c1` it was -75.2%; in that of `CC(C(=O)Nc1ccc(C#N)cc1)N(C)CC(=O)Nc1ccccc1Br` (stereo not shown), -17%; in that of `COc1ccc(CC(=O)N2CCN=C2SCc2cccc([N+](=O)[O-])c2)cc1`, -5.33%.
In the case of `CCn1c2ccccc2c2cc(/C=N/O)ccc21` it was 40.6%.
In the case of `O=C(CNC(=O)c1sc2ccccc2c1Cl)NC1CC1`, the “hERG current change (%, negative = inhibition) at 10uM” value is on record as 3.65%.
For the compound `CC1(C)CC(N2CCN(C(c3ccccc3)c3ccccc3)CC2)=CC(=[N+]2CCCCC2)C1.[I-]`, the “hERG current change (%, negative = inhibition) at 10uM” value is reported as -72.1%.
For `Cc1onc(-c2ccccc2)c1C(=O)OCc1nnc(-c2ccccc2)o1`, the “hERG current change (%, negative = inhibition) at 10uM” value is -15.6%.
As for `CNS(=O)(=O)c1ccc(Oc2ccc(S(=O)(=O)NC)cc2)cc1`, the figure is 13.2%.
As to `COCCN(Cc1cc2cc3c(cc2nc1Cl)OCO3)C(=O)Nc1ccc(F)cc1`, the “hERG current change (%, negative = inhibition) at 10uM” value is listed as -30%.
For the compound `O=C(CNCc1ccccn1)Nc1cc(C(F)(F)F)ccc1N1CCOCC1.O=C(O)C(=O)O`, the “hERG current change (%, negative = inhibition) at 10uM” value is on record as -57.5%.
On to `Br.N=c1n(CC(=O)c2cccc([N+](=O)[O-])c2)c2ccccc2n1Cc1ccccc1`, for which the “hERG current change (%, negative = inhibition) at 10uM” value worked out at -17.9%.
As for `O=C(CNC(=O)c1ccccc1)OCc1cc(=O)n2cc(Br)ccc2n1`, the figure is -31.6%; as for `O=C(CCCCn1c(=O)[nH]c2ccccc2c1=O)NC1CCN(Cc2ccccc2)CC1`, -18.9%.
As for `COc1cc(OC)cc(-c2nnc(SCc3ccc(C(=O)O)cc3)o2)c1`, the figure is -71.6%; as for `COC(=O)c1cc(-c2ccc(NC(C)=O)cc2)nc2ccccc12`, 6.01%.
In the case of `Cc1ccc(CNc2nc(C)nc3sc4c(c23)CCC4)cc1` it was -4.22%; in that of `COC(=O)C1=C(N)Oc2cc(C)n(CCCn3ccnc3)c(=O)c2C1c1ccc(Cl)cc1` (stereo not shown), -59.8%; in that of `Cn1c2c(c(=O)c3ccccc31)CCC(C)(C)O2`, -3.57%.
Take `COc1ccccc1N1CCN(CCC(=O)Nc2ccc3c(c2)OCO3)CC1`: the “hERG current change (%, negative = inhibition) at 10uM” value stood at -26.7%.
Regarding `Cc1ccc(C)c(N2CCN(CCCNC(=O)Cn3cc4c(n3)CCC(C)C4)CC2)c1` (stereo not shown), the “hERG current change (%, negative = inhibition) at 10uM” value was -63.4%.
Take `O=C(NN=C1CCCC1)c1[nH]c2ccc(Cl)cc2c1-c1ccccc1`: the “hERG current change (%, negative = inhibition) at 10uM” value is recorded as 7.13%.
